Experimental findings from PubChem BioAssay (NCI) are described below.

Common to all, as to experiment: NCI-60 one-dose screen, 48 h (100 = growth as untreated, 0 = no growth, -100 = all killed)
For one test, the system named is K-562 leukemia. The following applies: 10 µM unless noted.
The next test deals with MALME-3M melanoma. The note with it: 10 µM unless noted.
The next test has as its system MDA-MB-231 breast. The note with it: 10 µM unless noted.
A further test has as its system SF-268 CNS. The note with it: 10 µM unless noted.
For a further test, the system named is SF-295 CNS. The note with it: 10 µM unless noted.
The next test deals with SF-539 CNS. The following applies: 10 µM unless noted.
A further test deals with UACC-257 melanoma. The note with it: 10 µM unless noted.
The next test has as its system M14 melanoma. The note with it: 10 µM unless noted.
In a further test the test system is HCT-15 colon. The note with it: 10 µM unless noted.
The next test concerns HT29 colon. The note with it: 10 µM unless noted.
In the next test the test system is SNB-75 CNS. The note with it: 10 µM unless noted.
For the next test, the system named is SNB-19 CNS. The following applies: 10 µM unless noted.
The test system of another test is U251 CNS. The following applies: 10 µM unless noted.
Another test concerns PC-3 prostate. The note with it: 10 µM unless noted.
The next test has as its system SK-MEL-5 melanoma. The note with it: 10 µM unless noted.
For another test, the system named is UACC-62 melanoma. The note with it: 10 µM unless noted.
The subject of the next test is LOX IMVI melanoma. The following applies: 10 µM unless noted.
A further test deals with SK-MEL-28 melanoma. The following applies: 10 µM.
For the next test, the system named is SK-MEL-2 melanoma. The note with it: 10 µM unless noted.
The next test relates to RXF 393 renal. The note with it: 10 µM unless noted.

Compounds without any hit were thinned out: in the full panel of roughly 83,000, 20% have a hit.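 In brief: 96-well plates, 48 h treatment, single concentration, percent growth endpoint.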 Unmarked numbers belong to inactive results. Activity calls are given as the source filed them. How the source made its calls: active means growth percent below 10; inactive means the rest.

For `COc1cccc(C(=O)Cn2cc(/C=C(\C#N)S(=O)(=O)c3ccccc3)c3ccccc32)c1`, the growth with K-562 leukemia is 79.2%; in the test on MALME-3M melanoma, 108%; in the test on MDA-MB-231 breast, 102%; with SF-268 CNS, 93.7%; with SF-295 CNS, 88.8%; in the test with SF-539 CNS, 90.5%. In addition, the growth in the test with UACC-257 melanoma is 89.9%; in the test with M14 melanoma it was 86.5%; with HCT-15 colon it was 110%; with HT29 colon, 111%; in the test with SNB-75 CNS, 92.6%; with SNB-19 CNS, 95.4%. Moreover, the growth is 103% in the test on U251 CNS; 109% in the test with PC-3 prostate; 92.4% in the test with SK-MEL-5 melanoma; 87.5% with UACC-62 melanoma; 94.8% in the test on LOX IMVI melanoma; 112% in the test on SK-MEL-28 melanoma. Moreover, the growth with SK-MEL-2 melanoma was 85.9%.
For the compound `COc1ccccc1C(=O)/C=C/c1ccccc1`, the growth in the test with K-562 leukemia is 23.1%; in the test on MALME-3M melanoma, 99.1%; in the test with MDA-MB-231 breast, 97.6%; in the test on SF-268 CNS, 80%; in the test on SF-295 CNS, 89.9%; in the test with SF-539 CNS it was 91.6%. The growth was 92.6% with UACC-257 melanoma; 103% in the test with M14 melanoma; 53.3% in the test with HCT-15 colon; 56.6% in the test with HT29 colon; 88.5% in the test on SNB-75 CNS; 82.8% in the test on SNB-19 CNS. In addition, the growth was 43.8% with U251 CNS; 75.3% with PC-3 prostate; 85.2% in the test with UACC-62 melanoma; 76.2% in the test on LOX IMVI melanoma; 105% in the test with SK-MEL-28 melanoma; 104% in the test with SK-MEL-2 melanoma.
As to `CCCC(=O)CC(C)=O.CCCC(=O)CC(C)=O.[Cu]`, the growth is 104% in the test with K-562 leukemia; 89.9% in the test with MALME-3M melanoma; 120% in the test with MDA-MB-231 breast; 122% in the test with RXF 393 renal; 103% in the test on SF-295 CNS; 104% in the test on SF-539 CNS. Also, the growth was 74.9% in the test with UACC-257 melanoma; 100% with M14 melanoma; 105% with HCT-15 colon; 94.9% in the test on HT29 colon; 116% in the test with SNB-75 CNS; 110% in the test on SNB-19 CNS. Besides, the growth is 99.9% in the test with U251 CNS; 76.3% in the test on PC-3 prostate; 103% in the test on SK-MEL-5 melanoma; 105% with UACC-62 melanoma; 86.5% with LOX IMVI melanoma; 106% in the test on SK-MEL-28 melanoma. Further, the growth in the test with SK-MEL-2 melanoma was 113%.
With `COc1ccc(C2Nc3nc(OC)n(C)c(=O)c3N=C3c4ccccc4C(=O)C32)cc1` (stereo not given), the growth is 83.8% with K-562 leukemia; 117% in the test with MALME-3M melanoma; 92.2% with MDA-MB-231 breast; 81% with SF-268 CNS; 6.96% (active) in the test on SF-295 CNS; 89.8% in the test on SF-539 CNS. The growth is 127% in the test on UACC-257 melanoma; 92.4% in the test on M14 melanoma; 88.3% in the test on HCT-15 colon; 113% with HT29 colon; 77.4% with SNB-75 CNS; 91.8% in the test with SNB-19 CNS. The growth with U251 CNS is 90.8%; in the test on PC-3 prostate it was 87.8%; in the test with SK-MEL-5 melanoma it was 95%; in the test on UACC-62 melanoma, 93.1%; in the test on LOX IMVI melanoma, 87.7%; in the test on SK-MEL-28 melanoma, 106%. In addition, the growth with SK-MEL-2 melanoma was 89.7%.
For the compound `CSc1nc2c(c(=O)[nH]1)N=C1c3ccccc3C(=O)C1C(c1ccccc1)N2` (stereo not given), the growth with K-562 leukemia was 34.8%; in the test with MALME-3M melanoma, 34.8%; in the test with MDA-MB-231 breast it was 82.6%; in the test with SF-268 CNS, 47.9%; with SF-539 CNS, 25.6%; in the test with UACC-257 melanoma, 74.5%. For the same compound, the growth with M14 melanoma was 29.4%; with HCT-15 colon, 36.8%; with HT29 colon it was 5.89% (active); in the test with SNB-75 CNS it was 34.3%; in the test on SNB-19 CNS it was 39.8%; in the test with U251 CNS, 37.5%. Moreover, the growth in the test with PC-3 prostate was 54.5%; in the test with SK-MEL-5 melanoma, 16.1%; in the test with UACC-62 melanoma it was 37.8%; in the test with LOX IMVI melanoma it was 51.9%; in the test with SK-MEL-28 melanoma, 54%; in the test on SK-MEL-2 melanoma, 59%.
Turning to `COc1ccc(-c2nsc3c2NC(=O)CC3c2ccc3c(c2)OCCO3)cc1` (stereo not given), the growth in the test on K-562 leukemia was 13.3%; in the test on MALME-3M melanoma, 59.9%; with RXF 393 renal, 0.635% (active); in the test on SF-268 CNS, 55.4%; in the test with SF-295 CNS, 0.403% (active); with SF-539 CNS it was -17% (active). Besides, the growth with UACC-257 melanoma was 76.2%; in the test with HCT-15 colon, 14.6%; in the test on HT29 colon, -0.622% (active); in the test with SNB-75 CNS, 35.1%; with SNB-19 CNS, 56.8%; with U251 CNS it was 24.3%. Also, the growth is 23.6% in the test on PC-3 prostate; 27% in the test on SK-MEL-5 melanoma; 32.2% in the test on UACC-62 melanoma; 44.3% in the test on LOX IMVI melanoma; 43.1% in the test on SK-MEL-28 melanoma.
On to `COc1cc(C#N)cc2[nH]c(=O)oc12`, for which the growth was 123% in the test with K-562 leukemia; 89.8% in the test with MALME-3M melanoma; 128% with RXF 393 renal; 100% in the test with SF-268 CNS; 92.4% in the test with SF-295 CNS; 101% in the test on SF-539 CNS. In addition, the growth with UACC-257 melanoma is 106%; with M14 melanoma, 102%; in the test on HCT-15 colon it was 95.6%; in the test with HT29 colon it was 106%; with SNB-75 CNS, 71.9%; with SNB-19 CNS, 106%. For the same compound, the growth was 92.4% in the test on U251 CNS; 102% in the test on PC-3 prostate; 96.7% in the test on SK-MEL-5 melanoma; 113% in the test with UACC-62 melanoma; 111% in the test with LOX IMVI melanoma; 107% in the test with SK-MEL-28 melanoma. Besides, the growth with SK-MEL-2 melanoma was 106%.
In the case of `CCCCc1ccc(NS(=O)(=O)c2cc3c4c(c2)CCN4C(=O)CC3)cc1`, the growth in the test with K-562 leukemia was 7.56% (active); in the test on MALME-3M melanoma, 17.8%; in the test on MDA-MB-231 breast, 35.7%; with RXF 393 renal, 32.5%; in the test on SF-268 CNS, 5.78% (active); in the test with SF-539 CNS, 7.3% (active). Also, the growth is 16.3% in the test on UACC-257 melanoma; 32.6% with HCT-15 colon; 29.9% with HT29 colon; 33.9% in the test with SNB-75 CNS; 26.8% in the test on SNB-19 CNS; 11% in the test on U251 CNS. In addition, the growth with PC-3 prostate is 38.3%; with SK-MEL-5 melanoma it was 0.989% (active); in the test on SK-MEL-28 melanoma, 40.5%; in the test on SK-MEL-2 melanoma, 40.8%.
